This passage reports growth results from PubChem BioAssay (NCI).

Several values for one entry are separate records, joined by “and”; a condition that tells them apart may be missing. Equal entries are not always repeated. Compounds without any hit were thinned out: in the full panel of roughly 83,000, 20% have a hit.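 A percent growth of 40 corresponds to 60% growth inhibition; 0 means no net growth; -100 means all cells died. Active threshold: below 10.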 Values without a mark were called inactive. Activity calls are given as the source filed them.

What all share (experiment): NCI-60 one-dose screen, 48 h (100 = growth as untreated, 0 = no growth, -100 = all killed)
For one experiment, the system named is T-47D breast. The settings on record: 10 µM unless noted.
Another experiment deals with BT-549 breast. The settings on record: 10 µM unless noted.
A further experiment deals with MDA-MB-435 melanoma. Conditions: 10 µM unless noted.
In a further experiment the test system is SW-620 colon. Conditions: 10 µM unless noted.
The subject of another experiment is HCT-116 colon. Conditions: 10 µM unless noted.
For the next experiment, the system named is HCC-2998 colon. Conditions: 10 µM unless noted.
In a further experiment the test system is KM12 colon. Conditions: 10 µM unless noted.
For the next experiment, the system named is MCF7 breast. The settings on record: 10 µM.

With `CC(C)(C)c1ccc(O)c(C2CCCCC2)c1`, the growth in the experiment with T-47D breast was 108%; in the experiment with BT-549 breast, 127%; in the experiment with MDA-MB-435 melanoma, 117%; with SW-620 colon, 99.6%; with HCT-116 colon, 95%; in the experiment with HCC-2998 colon it was 111%. In addition, in the experiment on KM12 colon, the growth was 91.1%.
With `CNC(=O)N/N=C/c1ccc([N+](=O)[O-])o1`, the growth in the experiment on T-47D breast was 104%; with BT-549 breast, 110%; in the experiment with MDA-MB-435 melanoma it was 121%; in the experiment on SW-620 colon, 105%; in the experiment with HCT-116 colon, 94.8%; in the experiment on HCC-2998 colon, 106%. Besides, in the experiment on KM12 colon, the growth was 92.2%.
On to `CN(Cc1cnc2nc(N)nc(N)c2n1)c1ccc(C(=O)NC(CCC(=O)O)C(=O)O)cc1` (stereo not drawn), for which the growth in the experiment with T-47D breast was 67.6%; with BT-549 breast it was 48.4%; in the experiment on MDA-MB-435 melanoma, 30.6%; with SW-620 colon, 27.5%; in the experiment on HCT-116 colon it was 20.6%; with HCC-2998 colon, 27.7%. Moreover, the growth in the experiment with KM12 colon is 32.4%.
On to `CN(C)CCOc1ccc2c(c1)C(=O)/C(=C\c1ncc([N+](=O)[O-])n1C)C2`, for which the growth in the experiment with T-47D breast was 25.4%; in the experiment with MDA-MB-435 melanoma, -73.6% (active); in the experiment on SW-620 colon, -31.6% (active); in the experiment with MCF7 breast it was -30.7% (active); in the experiment with HCT-116 colon it was -5.59% (active); in the experiment with HCC-2998 colon, -86.1% (active). Also, the growth in the experiment on KM12 colon was -68% (active).
Regarding `CCCCCC(CCCCC)C(=O)O`, the growth is 100% in the experiment with T-47D breast; 123% in the experiment on MDA-MB-435 melanoma; 110% in the experiment with SW-620 colon; 109% in the experiment with HCT-116 colon; 119% in the experiment with HCC-2998 colon; 109% in the experiment on KM12 colon.
Take `CCCCCCCCCCCCCCNCc1ccccc1`: the growth is 72.9% with T-47D breast; 96.6% in the experiment with BT-549 breast; 72.2% with MDA-MB-435 melanoma; 42.5% with SW-620 colon; 86.8% in the experiment on HCT-116 colon; 16.1% in the experiment on HCC-2998 colon. For the same compound, in the experiment with KM12 colon, the growth was 62.5%.
On to `N#Cc1ccc([N+](=O)[O-])o1`, for which the growth was 85.1% with T-47D breast; 101% in the experiment with BT-549 breast; 108% in the experiment on MDA-MB-435 melanoma; 106% in the experiment with SW-620 colon; 92.6% with HCT-116 colon; 117% in the experiment with HCC-2998 colon. Also, the growth with KM12 colon is 102%.
On to `O=C1NC(=O)/C(=C/C=C/c2ccccc2)S1`, for which the growth in the experiment on T-47D breast is 60.7%; in the experiment on MDA-MB-435 melanoma it was 49.6%; in the experiment with SW-620 colon, 61.4%; in the experiment on MCF7 breast, 19.1%; with HCT-116 colon, 31.7%; with HCC-2998 colon, 13.2%. For the same compound, in the experiment with KM12 colon, the growth was 38%.
On to `CCCCCCCCCCCCCCCC[N+](C)(CCO)Cc1cnc[nH]1` (stereo not drawn), for which the growth is 16.5% in the experiment with T-47D breast; -43.8% (active) with MDA-MB-435 melanoma; -27% (active) in the experiment on SW-620 colon; -51% (active) in the experiment on HCT-116 colon; -70.5% (active) in the experiment with HCC-2998 colon; -97.7% (active) in the experiment on KM12 colon.
On to `Cc1cc(N)c2ccccc2[n+]1CCCCCCCCCC[n+]1c(C)cc(N)c2ccccc21`, for which the growth is 5.34% (active) and -12.1% (active) with T-47D breast; -29% (active) and -15.7% (active) in the experiment with BT-549 breast; -77.2% (active) and 6.1% (active) with MDA-MB-435 melanoma; 11.6% and 18.1% with SW-620 colon; 4.6% (active) and 3.4% (active) in the experiment with HCT-116 colon; 0.513% (active) with HCC-2998 colon. Besides, the growth with KM12 colon is -48.4% (active) and 6.86% (active).
With `C=C(Cl)C(=NC(C)(C)C)Nc1ccccc1C`, the growth in the experiment on T-47D breast is 64%; in the experiment with BT-549 breast, 102%; in the experiment with MDA-MB-435 melanoma, 32.2%; in the experiment with SW-620 colon it was 72.5%; in the experiment with HCT-116 colon, 66.5%; in the experiment on HCC-2998 colon, 113%. Besides, the growth with KM12 colon is 80.9%.
Turning to `CC1(C)CC([P+](c2ccccc2)(c2ccccc2)c2ccccc2)=NN1`, the growth with T-47D breast was 6.55% (active); with MDA-MB-435 melanoma, 28.2%; in the experiment with SW-620 colon, 47.6%; in the experiment with MCF7 breast, 5.67% (active); with HCT-116 colon, 16.6%; in the experiment on HCC-2998 colon it was 18.1%. Also, in the experiment with KM12 colon, the growth was 21.7%.
In the case of `O=C(Nc1cccc(Br)c1)Oc1ccc(Cl)c2cccnc12`, the growth is 12.1% [100 µM] with T-47D breast; 4.77% [100 µM] (active) in the experiment on BT-549 breast; 30.2% [100 µM] in the experiment on MDA-MB-435 melanoma; 26.1% [100 µM] in the experiment on SW-620 colon; 2.06% [100 µM] (active) in the experiment with HCT-116 colon; 44.9% [100 µM] in the experiment with HCC-2998 colon. Also, the growth in the experiment on KM12 colon was 30.5% [100 µM].
In the case of `CCC(CCCN(CC)CCc1ccccc1)OC(=O)c1cc(OC)c(OC)c(OC)c1` (stereo not drawn), the growth in the experiment with T-47D breast is 77.8%; in the experiment on BT-549 breast, 99.6%; in the experiment on MDA-MB-435 melanoma, 100%; in the experiment on SW-620 colon it was 82.9%; in the experiment on HCT-116 colon, 75.3%; in the experiment on HCC-2998 colon, 96.4%. Besides, the growth with KM12 colon is 96.6%.
For `CCC1OC(OC)C=CC1=O` (stereo not drawn), the growth in the experiment on T-47D breast was 95.1%; with BT-549 breast, 88.8%; in the experiment on MDA-MB-435 melanoma, 98.6%; in the experiment with SW-620 colon it was 100%; in the experiment on HCT-116 colon, 96.5%; with HCC-2998 colon, 122%. The growth with KM12 colon was 99.7%.
As to `CC1OC(OC2C(OC3CCC4(C)C(CCC5(C)C4CC=C4C6CC(C)(C)CCC6(CO)C(O)CC45C)C3(C)C)OC(C(=O)O)C(OC3OC(COC4OC(CO)C(O)C(O)C4O)C(O)C(O)C3O)C2O)C(O)C(O)C1O` (stereo not drawn), the growth in the experiment with T-47D breast was -72.7% (active); in the experiment with BT-549 breast, -92.5% (active); in the experiment on MDA-MB-435 melanoma, -85.3% (active); with SW-620 colon, -64.2% (active); with HCT-116 colon, -88% (active); with HCC-2998 colon, -81.9% (active). The growth in the experiment with KM12 colon was -70.9% (active).
Consider `Cc1ccc2nc(-[n+]3cc4ccccc4cc3C)ccc2c1`, for which the growth in the experiment on T-47D breast is 15.3%; with BT-549 breast, 0.0135% (active); with MDA-MB-435 melanoma, 27.8%; in the experiment on SW-620 colon, 55.8%; with HCT-116 colon it was 25.8%; with HCC-2998 colon, 42.1%. The growth in the experiment with KM12 colon was 31.5%.
As to `CCOC(=O)/C=C/c1ccc([N+](=O)[O-])o1`, the growth is 62.7% with BT-549 breast; 44% with MDA-MB-435 melanoma; 8.72% (active) with SW-620 colon; -54.3% (active) in the experiment on HCT-116 colon; 95.7% with HCC-2998 colon; 87.4% with KM12 colon.
